Measurements as given in the antibiotic and cytotoxicity screens of Wong et al. (2023).
The whole screen tested about 39,000 compounds, of which about 1,500 (3.8%) were called active. Shown is part of a subset that was picked to be rich in actives.

What follows are compounds tested on HSkMC (human skeletal muscle cells) (assay: cytotoxicity call (relative viability < 0.9)). Settings: 10 µM.

SMILES	cytotoxicity call
CC(C)[Si]1(C(C)C)OCc2cc(-c3ccc(-c4ccc(Cl)c(Cl)c4)o3)nc(CCc3ccccc3)c21	inactive
CC(C)NC(=O)Nc1ccc2c(c1)CC(=O)N([C@H](C)CO)C[C@H](C)[C@@H](CN(C)S(=O)(=O)c1ccc(Cl)cc1)O2	inactive
COc1ccc(CN(C)C[C@H]2Oc3ccc(NC(=O)Nc4ccc(C(F)(F)F)cc4)cc3CC(=O)N([C@@H](C)CO)C[C@H]2C)cc1	active
CCC(=O)Nc1ccc2c(c1)C(=O)N(C)C[C@@H](OC)[C@H](C)CN(C(=O)CN1CCOCC1)[C@H](C)CO2	inactive
CC(C)NC(=O)Nc1ccc2c(c1)C(=O)N([C@@H](C)CO)C[C@@H](C)[C@@H](CN(C)S(=O)(=O)c1cn(C)cn1)OCCCC[C@H](C)O2	inactive
O=C(C[C@@H]1C[C@@H]2c3cc(NC(=O)c4ccc5c(c4)OCO5)ccc3O[C@@H]2[C@H](CO)O1)NCc1ccc(Oc2ccccc2)cc1	active
C[C@H]1CN([C@@H](C)CO)C(=O)c2cccc(NC(=O)Nc3ccccc3)c2O[C@H]1CN(C)S(C)(=O)=O	inactive
Cc1noc(C)c1NC(=O)N(C)C[C@@H]1OCCCC[C@H](C)Oc2ccc(NS(=O)(=O)c3ccccc3)cc2C(=O)N([C@@H](C)CO)C[C@@H]1C	inactive
C[C@H](CO)N1C[C@H](C)[C@H](CN(C)Cc2ccc(-c3ccccc3)cc2)Oc2ccc(NC(=O)Nc3ccc4c(c3)OCO4)cc2CC1=O	inactive
CCc1nc2ccc(C(=O)NCc3ccc4c(c3)OCO4)cn2c1N(CC)Cc1cccc(Br)c1	inactive
C[C@H](CO)N1C[C@H](C)[C@@H](CN(C)Cc2ccc(-c3ccccc3)cc2)Oc2ccc(NC(=O)Nc3ccc(F)cc3)cc2C1=O	inactive
CC(C)C[N+]1(C)Cc2ccccc2C1	inactive
Cc1noc(C)c1NC(=O)Nc1ccc2c(c1)CC(=O)N([C@@H](C)CO)C[C@@H](C)[C@@H](CN(C)Cc1ccc(-c3ccccc3)cc1)O2	inactive
O=C(C[C@@H]1CC[C@@H]2[C@H](COC[C@@H](O)CN2S(=O)(=O)c2ccccc2)O1)N[C@H]1CCN(Cc2ccccc2)C1	inactive
C[C@@H]1CCCCO[C@@H](CN(C)Cc2ccc(C(F)(F)F)cc2)[C@@H](C)CN([C@@H](C)CO)C(=O)c2cc(NS(=O)(=O)c3ccccc3)ccc2O1	inactive
C[C@@H]1CN([C@@H](C)CO)C(=O)c2cc(NC(=O)Nc3ccc(C(F)(F)F)cc3)ccc2O[C@@H](C)CCCCO[C@H]1CN(C)CC1CCCCC1	inactive
CC(C)CC#Cc1ccc2c(c1)O[C@@H](CN(C)S(=O)(=O)c1cccc(F)c1)[C@@H](C)CN([C@@H](C)CO)S2(=O)=O	inactive
CCNC(=S)N1CCC[C@H](C(N)=O)C1	inactive
C[C@@H]1CN([C@H](C)CO)C(=O)c2cc(NC(=O)Nc3ccc(C(F)(F)F)cc3)ccc2O[C@@H](C)CCCCO[C@H]1CN(C)C(=O)c1ccccc1	active

SMILES	cytotoxicity call
CC(C)NC(=O)Nc1ccc2c(c1)CC(=O)N([C@H](C)CO)C[C@@H](C)[C@H](CN(C)C(=O)Nc1ccc3c(c1)OCO3)O2	inactive
O=C(C[C@@H]1C[C@H]2c3cc(NC(=O)Nc4ccc(C(F)(F)F)cc4)ccc3O[C@H]2[C@H](CO)O1)NCc1cc(F)ccc1F	inactive
COc1nc(N)nc2c1ncn2[C@@H]1O[C@H](CO)[C@@H](O)[C@@H]1O	inactive
C[C@@H]1CN([C@@H](C)CO)C(=O)c2ccccc2-c2ccccc2CO[C@H]1CN(C)C(=O)Nc1ccc(F)cc1	inactive
C[C@@H]1CN([C@@H](C)CO)C(=O)c2cc(NC(=O)Cc3cn(C)c4ccccc34)ccc2O[C@H]1CN(C)Cc1ccc(Oc2ccccc2)cc1	inactive
C[C@@H]1CN([C@@H](C)CO)C(=O)c2cc(NC(=O)Nc3ccc4c(c3)OCO4)ccc2O[C@H]1CN(C)Cc1ccc(Cl)c(Cl)c1	inactive
COc1ccc(CN(C)C[C@@H]2Oc3c(NC(=O)c4cnccn4)cccc3C(=O)N([C@H](C)CO)C[C@H]2C)cc1	inactive
Cc1cc(C(C)(C)C)c(O)c(C(C)(C)C)c1	active
COc1c(O)cc(O)cc1O	inactive
C[C@@H]1CN([C@H](C)CO)S(=O)(=O)c2ccc(C#CC3(O)CCCC3)cc2O[C@H]1CN(C)C(=O)c1ccncc1	inactive
C[C@H](CO)N1C[C@H](C)[C@H](CN(C)Cc2cccc(C(F)(F)F)c2)OCc2ccccc2-c2c(n(C)c3ccccc23)C1=O	active
Cc1ccc(S(=O)(=O)N(C)C[C@@H]2OCCCC[C@H](C)Oc3ccc(NC(=O)CCCCCC(=O)Nc4ccccc4N)cc3C(=O)N([C@H](C)CO)C[C@@H]2C)cc1	inactive
Nc1ccc(/C=C/C(=O)NCc2cc3cc(-c4ccc(C(=O)N5CCC(F)(F)CC5)cc4)cc(-c4ccc(F)cc4)c3o2)cn1	active
CN(C)CC(=O)OCC(O)C(O)C(O)C(O)C(=O)[O-].[Na+] (stereo not drawn)	inactive
COc1ccc(CN(C)C[C@@H]2Oc3ccc(NC(=O)Nc4ccc(C(F)(F)F)cc4)cc3CC(=O)N([C@H](C)CO)C[C@H]2C)cc1	inactive
C[C@H](CO)N1C[C@H](C)[C@H](CN(C)C(=O)Nc2ccc(C(F)(F)F)cc2)Oc2c(NC(=O)Nc3cccc4ccccc34)cccc2C1=O	inactive
Cc1n[nH]c(N/N=C/c2ccccn2)nc1=O	active
COc1cnc(SC)n(C)c1=O	inactive
Cc1noc(C)c1NC(=O)N(C)C[C@@H]1OCCCC[C@@H](C)Oc2ccc(NC(=O)CCCCCC(=O)Nc3ccccc3N)cc2C(=O)N([C@H](C)CO)C[C@@H]1C	inactive
